{
  "source": "the supplement of paper PMC10981050",
  "note": "Counter-ions that a name gives are not always drawn.",
  "data": [
    {"test_system": "OCI-AML2", "test": "cell viability relative to vehicle control; higher = less cytotoxic", "conditions": "10 µM; SRSF2 genotype: P95H/wt", "in_short": "(§1)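 CRISPR-edited SRSF2 P95 mutant and isogenic wild-type clones of four leukaemia lines were screened against Selleck bioactive, kinase and epigenetic probe libraries, with identity-inconsistent compounds removed. Compounds were acoustically dispensed into 384-well plates at a single 10 µM dose, with 2000 cells in 50 µL medium per well. After 48 h, supernatant was removed and CellTiter-Glo luminescence was read. Viability was expressed as percent of the on-plate DMSO vehicle control, analysed in Genedata Screener.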", "units": {"cell viability": "%"}, "values": [
      {"smiles": "CC(=O)O[C@H]1CC(=O)OC(C)(C)[C@@H]2CC(=O)[C@]3(C)[C@H](CC[C@@]4(C)[C@@H](c5ccoc5)OC(=O)[C@H]5O[C@]543)[C@@]12C", "note": "[Nomilin]", "cell viability": 94.8},
      {"smiles": "CC(=O)N1CCC(Nc2cc(C(=O)NC[C@H](O)CN3CCc4ccccc4C3)ncn2)CC1", "cell viability": 78.3},
      {"smiles": "NCCCC[C@@H]1NC(=O)[C@@H](Cc2ccccc2)NC(=O)[C@H](CC(=O)O)NC(=O)CNC(=O)[C@H](CCCN=C(N)N)NC1=O", "note": "[Cyclo (-RGDfK)]", "cell viability": 108},
      {"smiles": "Cc1cc(Nc2ncc3c(n2)N(C)C(=O)N(c2cc(NC(=O)c4cccc(C(F)(F)F)c4)ccc2C)C3)n(C)n1", "note": "[Pluripotin (SC1)]", "cell viability": 12.7},
      {"smiles": "c1ccc(NCc2ccc(CNc3ccccn3)cc2)nc1", "cell viability": 78.6},
      {"smiles": "O=c1cc(-c2ccc(O)c(O)c2)oc2c([C@@H]3O[C@H](CO)[C@@H](O)[C@H](O)[C@H]3O)c(O)cc(O)c12", "note": "[Orientin]", "cell viability": 98.8},
      {"smiles": "OCC1OC(Oc2ccc(O)cc2)C(O)C(O)C1O", "note": "(stereo not drawn) [alpha-Arbutin]", "cell viability": 98.8},
      {"smiles": "CCCCCCCCCCCCCCCC(=O)OCC(O)C1OC(=O)C(O)=C1O", "note": "[L-Ascorbyl 6-palmitate]", "cell viability": 103},
      {"smiles": "COC(=O)[C@]12CCC(C)(C)C[C@H]1[C@H]1C(=O)C=C3[C@@]4(C)C=C(C#N)C(=O)C(C)(C)[C@@H]4CC[C@@]3(C)[C@]1(C)CC2", "note": "[Bardoxolone Methyl]", "cell viability": 0.19},
      {"smiles": "COC(=O)c1cc(O)c(O)c(O)c1", "note": "[Methyl gallate]", "cell viability": 96.9},
      {"smiles": "COc1ccccc1OCC(O)CO", "note": "(stereo not given) [Guaifenesin (Guaiphenesin)]", "cell viability": 105},
      {"smiles": "N#Cc1cccc(-c2c[nH]c3ncnc(N4CCOCC4)c23)c1", "cell viability": 109},
      {"smiles": "c1cncc(-c2cn[nH]n2)c1", "cell viability": 31.8},
      {"smiles": "C1=Cc2ccccc2Nc2ccccc21", "note": "[Iminostilbene]", "cell viability": 106},
      {"smiles": "COc1ccc(-c2oc3c(CC=C(C)C)c(O)cc(O)c3c(=O)c2O[C@@H]2O[C@@H](C)[C@H](O)[C@@H](O)[C@H]2O)cc1", "note": "[Baohuoside I]", "cell viability": 101}
    ]},
    {"test_system": "OCI-AML2", "test": "cell viability relative to vehicle control; higher = less cytotoxic", "conditions": "10 µM; SRSF2 genotype: wt/wt", "in_short": "as §1", "units": {"cell viability": "%"}, "values": [
      {"smiles": "CCN(CCCc1ccccc1)CCCc1ccccc1", "note": "[Alverine Citrate]", "cell viability": 86.5},
      {"smiles": "CC(=O)OCC(=O)[C@@]12N=C(C)O[C@@H]1C[C@H]1[C@@H]3CCC4=CC(=O)C=C[C@]4(C)[C@H]3[C@@H](O)C[C@@]12C", "note": "[Deflazacort (Calcort)]", "cell viability": 114},
      {"smiles": "CS(=O)(=O)Nc1ccc([N+](=O)[O-])cc1OC1CCCCC1", "cell viability": 101},
      {"smiles": "O=C(/C=C/c1ccc(O)c(O)c1)O[C@@H]1C[C@](O)(C(=O)O)C[C@@H](O)[C@H]1O", "note": "[Chlorogenic acid]", "cell viability": 102},
      {"smiles": "Nc1ncnc2c1ncn2C1OC(COP(=O)(O)OP(=O)(O)O)C(O)C1O", "note": "(stereo not given)", "cell viability": 99.9},
      {"smiles": "C[C@@H]1Cc2c([nH]c3ccccc23)[C@@H](c2c(F)cc(/C=C/C(=O)O)cc2F)N1CC(C)(C)F", "cell viability": 107},
      {"smiles": "O=C(c1ccccc1)c1ccc2nc(NC(=O)c3csc(C4CCN(c5ncnc6ccsc56)CC4)n3)[nH]c2c1", "cell viability": 25},
      {"smiles": "CC(C)NCC(O)c1ccc(O)c(O)c1", "note": "(stereo not given) [Isoprenaline hydrochloride]", "cell viability": 101},
      {"smiles": "O=C(Nc1ccc(Br)cc1)c1c(O)cccc1O", "note": "[Resorantel]", "cell viability": 14.2},
      {"smiles": "Nc1ccn([C@@H]2O[C@H](CO)[C@@H](O)[C@H]2O)c(=O)n1", "note": "[Cytidine]", "cell viability": 86.6},
      {"smiles": "O=C1[C@H]2CCCC[C@H]2C(=O)N1CCCCN1CCN(c2nsc3ccccc23)CC1", "note": "[Perospirone hydrochloride]", "cell viability": 75.8},
      {"smiles": "COc1cc(C(=O)NS(=O)(=O)c2ccccc2C)ccc1Cc1cn(C)c2ccc(NC(=O)OC3CCCC3)cc12", "note": "[Zafirlukast (Accolate)]", "cell viability": 104},
      {"smiles": "CCn1cc(C(=O)O)c(=O)c2cc(F)c(N3CCNCC3)nc21", "note": "[Enoxacin (Penetrex)]", "cell viability": 105},
      {"smiles": "COc1ccc(S(=O)(=O)N(C(C)=O)c2ccccc2/C=C/c2cc[n+]([O-])cc2)cc1", "cell viability": 9.13},
      {"smiles": "Cc1cncc(CN2CCC(=C3c4ccc(Cl)cc4CCc4cccnc43)CC2)c1", "note": "[Rupatadine Fumarate]", "cell viability": 46},
      {"smiles": "C/C(=C\\C(=O)OCCCCCCCCC(=O)O)C[C@@H]1OC[C@H](C[C@@H]2O[C@H]2[C@@H](C)[C@H](C)O)[C@@H](O)[C@H]1O", "note": "[Mupirocin calcium]", "cell viability": 93.5},
      {"smiles": "O=C1[C@H](CC[C@H](O)c2ccc(F)cc2)[C@@H](c2ccc(O)cc2)N1c1ccc(F)cc1", "note": "[Ezetimibe (Zetia)]", "cell viability": 88.2},
      {"smiles": "Cc1cc(F)c(C(=O)Nc2cccc(-c3nncn3C(C)C)n2)cc1-n1cnc(C2CC2)c1", "note": "[Selonsertib (GS-4997)]", "cell viability": 62},
      {"smiles": "COc1cc(C(C)=O)ccc1O", "note": "[Apocynin (Acetovanillone)]", "cell viability": 93.7},
      {"smiles": "COc1cc2c(cc1OC)[C@@H](Cc1ccc(Oc3cc(C[C@@H]4c5cc(OC)c(OC)cc5CCN4C)ccc3O)cc1)N(C)CC2", "note": "[Dauricine]", "cell viability": 4.94},
      {"smiles": "c1ccc2c(CCNc3ccc(Nc4ccncc4)cc3)c[nH]c2c1", "cell viability": 2},
      {"smiles": "O=C(O)c1ccc(Br)c(O)c1", "note": "[4-Bromo-3-hydroxybenzoic acid]", "cell viability": 108},
      {"smiles": "CC(=O)NC[C@H]1CN(c2ccc(N3CCOCC3)c(F)c2)C(=O)O1", "note": "[Linezolid (Zyvox)]", "cell viability": 86.7},
      {"smiles": "C[C@H]1[C@H](C)CC[C@]2(C(=O)O)CC[C@]3(C)C(=CC[C@@H]4[C@@]5(C)CCC(=O)C(C)(C)[C@@H]5CC[C@]43C)[C@H]12", "note": "[Ursonic acid]", "cell viability": 16.9},
      {"smiles": "CN(C)C(=O)c1ccc(S(=O)(=O)c2ccc(NC(=O)C(C)(O)C(F)(F)F)c(Cl)c2)cc1", "note": "(stereo not given)", "cell viability": 55.2},
      {"smiles": "CC(=O)O[C@H]1CC(=O)OC(C)(C)[C@@H]2CC(=O)[C@]3(C)[C@H](CC[C@@]4(C)[C@@H](c5ccoc5)OC(=O)[C@H]5O[C@]543)[C@@]12C", "note": "[Nomilin]", "cell viability": 101},
      {"smiles": "CC(=O)N1CCC(Nc2cc(C(=O)NC[C@H](O)CN3CCc4ccccc4C3)ncn2)CC1", "cell viability": 85.2},
      {"smiles": "NCCCC[C@@H]1NC(=O)[C@@H](Cc2ccccc2)NC(=O)[C@H](CC(=O)O)NC(=O)CNC(=O)[C@H](CCCN=C(N)N)NC1=O", "note": "[Cyclo (-RGDfK)]", "cell viability": 118},
      {"smiles": "Cc1cc(Nc2ncc3c(n2)N(C)C(=O)N(c2cc(NC(=O)c4cccc(C(F)(F)F)c4)ccc2C)C3)n(C)n1", "note": "[Pluripotin (SC1)]", "cell viability": 20.3},
      {"smiles": "c1ccc(NCc2ccc(CNc3ccccn3)cc2)nc1", "cell viability": 84.2},
      {"smiles": "O=c1cc(-c2ccc(O)c(O)c2)oc2c([C@@H]3O[C@H](CO)[C@@H](O)[C@H](O)[C@H]3O)c(O)cc(O)c12", "note": "[Orientin]", "cell viability": 100},
      {"smiles": "OCC1OC(Oc2ccc(O)cc2)C(O)C(O)C1O", "note": "(stereo not drawn) [alpha-Arbutin]", "cell viability": 101},
      {"smiles": "CCCCCCCCCCCCCCCC(=O)OCC(O)C1OC(=O)C(O)=C1O", "note": "[L-Ascorbyl 6-palmitate]", "cell viability": 106},
      {"smiles": "COC(=O)[C@]12CCC(C)(C)C[C@H]1[C@H]1C(=O)C=C3[C@@]4(C)C=C(C#N)C(=O)C(C)(C)[C@@H]4CC[C@@]3(C)[C@]1(C)CC2", "note": "[Bardoxolone Methyl]", "cell viability": 0.13},
      {"smiles": "COC(=O)c1cc(O)c(O)c(O)c1", "note": "[Methyl gallate]", "cell viability": 110},
      {"smiles": "COc1ccccc1OCC(O)CO", "note": "(stereo not given) [Guaifenesin (Guaiphenesin)]", "cell viability": 118},
      {"smiles": "N#Cc1cccc(-c2c[nH]c3ncnc(N4CCOCC4)c23)c1", "cell viability": 106},
      {"smiles": "c1cncc(-c2cn[nH]n2)c1", "cell viability": 34.6},
      {"smiles": "C1=Cc2ccccc2Nc2ccccc21", "note": "[Iminostilbene]", "cell viability": 92.6},
      {"smiles": "COc1ccc(-c2oc3c(CC=C(C)C)c(O)cc(O)c3c(=O)c2O[C@@H]2O[C@@H](C)[C@H](O)[C@@H](O)[C@H]2O)cc1", "note": "[Baohuoside I]", "cell viability": 107}
    ]}
  ]
}
